Data on seven compounds can be found in PubChem BioAssay.

A short description of assay [1]: yeast TOR pathway RPL19A-GFP modulators, primary screen, cell-based, S. cerevisiae, multiplex flow cytometry (AID 1862; in the data active = percent of DMSO control GFP below about 86%;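 note: lower values mimic rapamycin by blocking the RPL19A rise seen in DMSO cells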). Particulars: S. cerevisiae RPL19A-GFP strain, flow cytometry fluorescence, 3 h; at 10 µM; stronger effect = lower value. Background: Flow cytometry measures light scatter and fluorescence of single cells or particles in a stream.
Assay [2] can be described thus: modulators of MEP2-GFP levels in yeast, primary screen, S. cerevisiae, multiplex flow cytometry (AID 1867;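 active = GFP response, as percent of the DMSO control, above the screen-wide mean plus 3 SD, about 139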;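 note: median GFP channel fluorescence of barcode-gated MEP2-GFP cells measured by flow cytometry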). Particulars: S. cerevisiae MEP2-GFP strain, 3 h, at 10 µM, stronger effect = higher value, 100% means same as DMSO wells.
A short description of assay [3]: modulators of CIT2-GFP expression in yeast, primary screen, S. cerevisiae, GFP fusion, multiplex flow cytometry (AID 1870;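 active = percent response above a set limit, the screen-wide mean plus 3 SD, cut at about 130% in these data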;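 note: barcoded CIT2-GFP strain pooled with four other GFP strains with rapamycin as positive control; median GFP fluorescence per well over plate mean of DMSO wells so 100% = DMSO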). Particulars: 3 h, at 10 µM, stronger effect = higher value.
The nature of assay [4]: modulators of LAP4-GFP expression in yeast, primary screen, S. cerevisiae, multiplex flow cytometry (AID 1873;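 active = GFP signal, as percent of the solvent control, above the screen mean plus 3 SD, about 149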). As to conditions: 3 h, at 10 µM, stronger effect = higher value.
The nature of assay [5]: modulators of AGP1-GFP expression in yeast TOR pathway, primary screen, cell-based, multiplex flow cytometry, S. cerevisiae (AID 1887;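 active = GFP signal above the screen-wide mean plus 3 SD, that is over about 124.5% of the solvent control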;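 note: AGP1-GFP fusion strain of S. cerevisiae within a five-strain barcoded multiplex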). As to conditions: 3 h, at 10 µM, stronger effect = higher value.
Assay [6] in a line: inhibitors of CD8+ T cell-vesicle binding, pilot screen, LFA-1/ICAM-1 modulator project, MLPCN validation set, flow cytometry (AID 2523;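 active = response below a set limit, under 55% cells CD8-positive and vesicle-bound, and CD8 cells' 90th-percentile brightness under 279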;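 for vesicle binding response: mean PE anti-B7-1 fluorescence of CD8+ cells relative to row control; 100% = QL9-loaded vesicles with DMSO vehicle in the same plate row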). Particulars: 2C mouse CD8+ T cells, at 7 µM, stronger effect = lower value; double positive events: measured here: CD8+/vesicle+ event percentage.
Assay [7] addresses Integrin beta-1 (Homo sapiens) + Integrin alpha-4 (Homo sapiens) (UniProt P13612+P05556). Briefly: inhibition of HUTS-21 binding to VLA-4, pilot screen, VLA-4 allosteric modulator project, U937 cells, HUTS-21 mAb, flow cytometry, validation set (AID 2674;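 active = inhibition above 50%, about 3 SD of the validation set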;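 note: antibody binding induced by the VLA-4 ligand LDV present at three times its Kd; 0% = LDV ligand with antibody and no compound and 100% = antibody without LDV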). Particulars: HUTS-21 LIBS mAb binding, at 6.7 µM, stronger effect = higher value, binding induced by LDV ligand.
Assay [8] is described as follows: superoxide lowering in aged yeast cells, pilot screen, validation compound set (AID 2706;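 active = superoxide response below 65% of plate, a cut near 3 SD across the whole screen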;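 note: yeast exposed to compound for one week at 30 degrees C before staining; 100% = mean of all compound wells on the same plate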). Particulars: S. cerevisiae aging, superoxide DHE fluorescence; at 10 µM; stronger effect = lower value.
The target in assay [9] is Beta-adrenergic receptor kinase 1 (Homo sapiens) (UniProt P25098). Briefly: GRK2 binders displacing RNA aptamer, biochemical, validation, human GRK2, bead flow cytometry (AID 488806;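 active = aptamer binding inhibition above 30%, about 3 SD of noise from non-fluorescent compounds; inactive = inhibition at or below 30%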). As to conditions: bead-bound GRK2, FAM-aptamer displacement, at 10 µM, stronger effect = higher value.
Assay [10] addresses Beta-2 adrenergic receptor (Homo sapiens) (UniProt P07550). Briefly: beta2AR agonists driving receptor internalization, pilot screen, cell-based, FAP fluorogen, flow cytometry, validation set (AID 504459;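 active = percent response above 42, roughly 3 SD of non-fluorescent test compounds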;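 note: agonist-driven loss of surface beta2AR via internalization measured by FAP dye flow cytometry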). As to conditions: Am2.2-beta2AR cells, FAP surface receptor flow cytometry; at 10 µM; stronger effect = higher value.
The target in assay [11] is AP-2 complex subunit beta (Homo sapiens) (UniProt P63010). Briefly: inhibitors of arrestin peptide binding to AP2, pilot screen, biochemical, validation set, GST-AP2 beads, flow cytometry (AID 504541;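 active = inhibition above 54%, about 3 SD of non-fluorescent compounds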;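 note: AP2 carries R879A mutation and is captured from E. coli lysate; bead-bound FITC arrestin peptide fluorescence measuring arrestin peptide binding to AP2; 0% = DMSO wells and 100% = excess unlabeled arrestin peptide control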). As to conditions: FITC arrestin peptide, at 10 µM, stronger effect = higher value, AP2 beta2 appendage fragment, R879A mutant.
Assay [12] is described as follows: yeast V-ATPase proton transport modulators, S. cerevisiae, pHLuorin, HTS validation (AID 504600; in the data active = response above about 15%;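 note: plate controls were DMSO for no effect and reference compound for full effect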). Particulars: S. cerevisiae pHLuorin cytosolic pH, at 10 µM, stronger effect = higher value.
Assay [13] concerns anti-desmoglein-3 scFv antibody binding to human DSG3. Briefly: inhibitors of anti-DSG3 scFv binding to DSG3, pilot screen, biochemical, validation compound set, bead-based, flow cytometry (AID 588368;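 active = binding below the plate cutoff, the plate median minus 3 SD, with a reading above zero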;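 note: signal is the median channel fluorescence of bead-bound GFP antibody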). As to conditions: Protein G beads, DSG3-Fc, scFv-GFP binding, at 10 µM, stronger effect = lower value.
Assay [14] is described as follows: inhibitors of fungal efflux pumps CDR1, CDR2, MDR1, pilot screen, validation compound set, multiplex, phenotypic (AID 588506;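 active = efflux inhibition above 0.42, the validation set average plus 4 SD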;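 note: Nile Red retained in cells so higher fluorescence means more efflux inhibition; 0 = negative control wells and 1 = enniatin B 25 µM full block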). As to conditions: S. cerevisiae pump-expressing triplex, Nile Red efflux flow cytometry; at 10 µM; stronger effect = higher value; the pumps come from Candida albicans.
The target of assay [15] is ATP-binding cassette sub-family B member 6 (Homo sapiens) (UniProt Q9NP58). Briefly: ABCB6 transporter inhibitors, pilot screen, K562-ABCB6 cells, flow cytometry, validation set (AID 588550).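 Note: 0% = DMSO wells and 100% = benzethonium chloride 70 µM positive control.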 As to conditions: K562-ABCB6 porphyrin accumulation, 1 h, at 10 µM, stronger effect = higher value.
Assay [16] in a line: promoters of myeloid differentiation in arrested cells, primary screen, cell-based, GFP/MAC1 double positive, flow cytometry, validation set (AID 588685;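 active = differentiation response of at least 50%, scaled between solvent and reference control, from cells with both markers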;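 note: compound exposure lasts four days before antibody staining and flow analysis; 0% = DMSO wells and 100% = 5 µM fulvestrant positive control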). Particulars: ER-HoxA9 marrow cells, stronger effect = higher value, normalized: vehicle 0, fulvestrant 100.

Inconclusive results are not listed. The source made the active and inactive calls.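 Rule for the calls, unless noted: active = inhibition above the screen-wide mean plus 3 SD, about 51%; inactive = the rest.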

Sequence of Integrin beta-1 (Homo sapiens) + Integrin alpha-4 (Homo sapiens) (P05556 whole entry, looked up): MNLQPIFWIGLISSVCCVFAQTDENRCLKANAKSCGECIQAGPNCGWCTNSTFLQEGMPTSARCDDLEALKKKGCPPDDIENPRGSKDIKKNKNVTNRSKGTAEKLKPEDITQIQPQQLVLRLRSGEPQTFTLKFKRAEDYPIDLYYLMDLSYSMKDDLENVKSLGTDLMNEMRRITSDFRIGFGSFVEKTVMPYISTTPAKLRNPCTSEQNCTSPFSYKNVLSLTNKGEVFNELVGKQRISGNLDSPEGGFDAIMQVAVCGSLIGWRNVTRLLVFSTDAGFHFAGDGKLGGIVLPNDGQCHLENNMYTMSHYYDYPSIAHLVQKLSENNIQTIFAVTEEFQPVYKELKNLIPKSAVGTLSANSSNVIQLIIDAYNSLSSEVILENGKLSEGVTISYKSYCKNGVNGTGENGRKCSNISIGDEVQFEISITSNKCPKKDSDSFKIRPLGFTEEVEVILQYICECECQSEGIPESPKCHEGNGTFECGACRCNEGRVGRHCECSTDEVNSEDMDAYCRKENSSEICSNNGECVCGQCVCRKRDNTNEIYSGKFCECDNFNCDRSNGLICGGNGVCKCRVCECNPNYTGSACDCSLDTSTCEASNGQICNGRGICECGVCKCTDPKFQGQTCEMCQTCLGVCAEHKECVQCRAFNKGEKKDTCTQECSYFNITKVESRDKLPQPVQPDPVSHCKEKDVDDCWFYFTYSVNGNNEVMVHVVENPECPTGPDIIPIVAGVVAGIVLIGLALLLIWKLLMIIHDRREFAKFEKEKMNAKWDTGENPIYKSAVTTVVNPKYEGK
Sequence of Integrin beta-1 (Homo sapiens) + Integrin alpha-4 (Homo sapiens) (P13612 whole entry, looked up): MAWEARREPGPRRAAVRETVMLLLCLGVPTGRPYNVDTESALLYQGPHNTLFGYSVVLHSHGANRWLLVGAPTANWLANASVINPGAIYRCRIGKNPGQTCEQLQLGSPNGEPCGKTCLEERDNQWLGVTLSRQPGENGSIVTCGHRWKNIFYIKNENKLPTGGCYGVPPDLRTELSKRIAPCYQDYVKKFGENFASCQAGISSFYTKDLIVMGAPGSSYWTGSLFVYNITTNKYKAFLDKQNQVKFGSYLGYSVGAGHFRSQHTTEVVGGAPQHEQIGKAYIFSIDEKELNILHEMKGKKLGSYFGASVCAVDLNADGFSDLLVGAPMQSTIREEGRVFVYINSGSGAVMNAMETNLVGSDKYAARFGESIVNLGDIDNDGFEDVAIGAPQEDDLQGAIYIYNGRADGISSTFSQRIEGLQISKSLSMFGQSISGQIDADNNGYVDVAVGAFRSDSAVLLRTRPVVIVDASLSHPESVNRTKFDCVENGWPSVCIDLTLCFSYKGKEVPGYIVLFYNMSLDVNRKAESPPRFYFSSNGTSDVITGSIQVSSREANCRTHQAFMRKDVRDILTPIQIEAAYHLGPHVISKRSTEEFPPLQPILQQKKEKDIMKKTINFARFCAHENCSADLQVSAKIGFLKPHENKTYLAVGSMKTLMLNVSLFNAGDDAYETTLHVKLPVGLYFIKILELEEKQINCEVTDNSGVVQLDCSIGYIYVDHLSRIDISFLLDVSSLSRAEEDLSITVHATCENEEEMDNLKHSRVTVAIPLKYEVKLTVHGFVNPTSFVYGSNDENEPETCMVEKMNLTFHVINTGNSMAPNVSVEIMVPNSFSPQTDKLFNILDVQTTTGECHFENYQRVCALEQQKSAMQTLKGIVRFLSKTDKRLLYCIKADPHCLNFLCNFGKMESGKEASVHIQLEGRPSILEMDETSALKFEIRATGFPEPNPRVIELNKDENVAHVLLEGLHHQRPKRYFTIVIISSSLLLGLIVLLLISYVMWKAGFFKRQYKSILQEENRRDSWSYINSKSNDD
Sequence of ATP-binding cassette sub-family B member 6 (Homo sapiens) (Q9NP58 whole entry, looked up): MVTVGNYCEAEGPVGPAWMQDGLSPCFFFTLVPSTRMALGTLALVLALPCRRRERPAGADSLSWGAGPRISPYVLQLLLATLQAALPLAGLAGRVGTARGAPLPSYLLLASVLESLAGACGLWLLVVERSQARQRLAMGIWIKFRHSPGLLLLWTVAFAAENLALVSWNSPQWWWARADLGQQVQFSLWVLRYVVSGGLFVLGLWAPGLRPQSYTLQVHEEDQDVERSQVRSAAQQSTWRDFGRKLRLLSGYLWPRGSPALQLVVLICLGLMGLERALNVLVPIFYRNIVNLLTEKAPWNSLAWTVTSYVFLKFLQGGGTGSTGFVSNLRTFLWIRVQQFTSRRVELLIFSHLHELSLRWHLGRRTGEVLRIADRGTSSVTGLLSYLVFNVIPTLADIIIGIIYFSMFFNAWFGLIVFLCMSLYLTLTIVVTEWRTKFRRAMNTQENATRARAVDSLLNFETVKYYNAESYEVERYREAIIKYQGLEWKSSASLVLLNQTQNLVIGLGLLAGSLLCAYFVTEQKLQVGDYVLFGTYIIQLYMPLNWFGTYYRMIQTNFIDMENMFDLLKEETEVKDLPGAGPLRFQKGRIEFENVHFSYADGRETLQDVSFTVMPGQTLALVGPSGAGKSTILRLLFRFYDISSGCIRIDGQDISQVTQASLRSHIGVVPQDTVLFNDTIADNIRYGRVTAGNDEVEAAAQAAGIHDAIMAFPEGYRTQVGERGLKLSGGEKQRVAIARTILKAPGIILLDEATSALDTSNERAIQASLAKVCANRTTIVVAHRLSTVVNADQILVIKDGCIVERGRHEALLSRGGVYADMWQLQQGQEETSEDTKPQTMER
Sequence of AP-2 complex subunit beta (Homo sapiens) (P63010 whole entry, looked up, the tested form may be a part, one chain of several): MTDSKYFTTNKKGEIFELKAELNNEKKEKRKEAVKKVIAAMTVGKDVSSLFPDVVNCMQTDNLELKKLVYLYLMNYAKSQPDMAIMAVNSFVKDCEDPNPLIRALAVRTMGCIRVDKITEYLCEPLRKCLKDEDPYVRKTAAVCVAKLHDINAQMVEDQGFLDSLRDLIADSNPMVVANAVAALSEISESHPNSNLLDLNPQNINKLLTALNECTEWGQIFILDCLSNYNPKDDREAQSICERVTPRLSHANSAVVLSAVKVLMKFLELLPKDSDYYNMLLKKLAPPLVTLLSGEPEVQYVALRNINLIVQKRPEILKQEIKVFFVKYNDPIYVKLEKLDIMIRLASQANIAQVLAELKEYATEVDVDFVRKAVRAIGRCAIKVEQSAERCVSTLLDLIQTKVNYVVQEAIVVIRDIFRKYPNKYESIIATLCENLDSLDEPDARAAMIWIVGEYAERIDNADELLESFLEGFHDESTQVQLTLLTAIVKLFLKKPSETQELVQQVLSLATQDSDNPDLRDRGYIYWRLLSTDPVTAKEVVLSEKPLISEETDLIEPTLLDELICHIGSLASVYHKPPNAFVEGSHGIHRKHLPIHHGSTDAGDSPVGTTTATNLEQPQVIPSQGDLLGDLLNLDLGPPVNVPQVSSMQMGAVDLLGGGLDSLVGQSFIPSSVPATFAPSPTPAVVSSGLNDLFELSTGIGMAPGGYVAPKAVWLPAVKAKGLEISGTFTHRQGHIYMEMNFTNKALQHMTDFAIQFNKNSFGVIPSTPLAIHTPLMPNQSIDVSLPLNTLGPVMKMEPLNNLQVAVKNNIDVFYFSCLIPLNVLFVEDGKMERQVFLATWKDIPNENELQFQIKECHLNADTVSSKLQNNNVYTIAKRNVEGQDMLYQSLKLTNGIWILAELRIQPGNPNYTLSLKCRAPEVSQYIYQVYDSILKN
Sequence of Beta-2 adrenergic receptor (Homo sapiens) (P07550 whole entry, looked up): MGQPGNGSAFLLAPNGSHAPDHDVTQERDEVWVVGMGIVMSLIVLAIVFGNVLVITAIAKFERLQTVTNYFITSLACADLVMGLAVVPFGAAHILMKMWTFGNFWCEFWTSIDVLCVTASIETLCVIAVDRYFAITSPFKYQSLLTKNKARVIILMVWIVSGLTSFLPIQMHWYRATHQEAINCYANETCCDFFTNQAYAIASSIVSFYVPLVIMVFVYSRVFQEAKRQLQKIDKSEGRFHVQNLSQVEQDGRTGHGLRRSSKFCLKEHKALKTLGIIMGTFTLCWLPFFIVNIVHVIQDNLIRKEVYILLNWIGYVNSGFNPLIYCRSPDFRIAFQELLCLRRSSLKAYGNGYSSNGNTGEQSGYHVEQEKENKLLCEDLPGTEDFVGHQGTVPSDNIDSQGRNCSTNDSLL
Sequence of Beta-adrenergic receptor kinase 1 (Homo sapiens) (P25098 whole entry, looked up): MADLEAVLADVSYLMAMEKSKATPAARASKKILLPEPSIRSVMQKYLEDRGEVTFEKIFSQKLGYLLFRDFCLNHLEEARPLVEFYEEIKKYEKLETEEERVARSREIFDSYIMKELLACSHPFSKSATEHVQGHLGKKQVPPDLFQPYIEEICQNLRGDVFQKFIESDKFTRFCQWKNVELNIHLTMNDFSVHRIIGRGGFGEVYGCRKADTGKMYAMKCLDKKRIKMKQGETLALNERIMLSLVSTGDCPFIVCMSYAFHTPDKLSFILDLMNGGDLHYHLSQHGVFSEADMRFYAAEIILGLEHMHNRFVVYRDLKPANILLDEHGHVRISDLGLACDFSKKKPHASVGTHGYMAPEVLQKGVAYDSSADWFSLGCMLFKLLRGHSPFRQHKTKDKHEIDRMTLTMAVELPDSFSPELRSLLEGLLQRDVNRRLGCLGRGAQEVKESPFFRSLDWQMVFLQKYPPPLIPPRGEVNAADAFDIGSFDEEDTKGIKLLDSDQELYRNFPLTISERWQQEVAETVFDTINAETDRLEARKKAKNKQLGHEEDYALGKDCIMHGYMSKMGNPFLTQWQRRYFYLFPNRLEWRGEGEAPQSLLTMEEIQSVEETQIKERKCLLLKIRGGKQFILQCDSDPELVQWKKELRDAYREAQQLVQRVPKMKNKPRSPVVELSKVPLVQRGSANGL

As a reminder, the inhibition is the relative decrease from the control value, in per cent. As for `CO[C@H]1C=CO[C@@]2(C)Oc3c(C)c(O)c4c(O)c(c(C=NN5CCN(C)CC5)c(O)c4c3C2=O)NC(=O)C(C)=CC=C[C@H](C)[C@H](O)[C@@H](C)[C@@H](O)[C@@H](C)[C@H](OC(C)=O)[C@@H]1C`, the percent of DMSO control GFP in [1] was 93.3% (inactive). For the same compound, the GFP response vs DMSO in [2] is 127% (inactive); in assay [4] it was 78.7% (inactive). Moreover, the percent response of DMSO control in assay [3] is 93.9% (inactive). In addition, the GFP response, % of DMSO in assay [5] was 98.2% (inactive). In assay [6], the double positive events turned out to be 64.9%. Further, the vesicle binding response in assay [6] was 575% (inactive). The inhibition in assay [7] is -46.9% (inactive); in assay [11], -2.48% (inactive); in [15] it was 12% (inactive). Also, the superoxide response (% of plate) in assay [8] was 105% (inactive). Moreover, in assay [9], the aptamer binding inhibition is 3% (inactive). For the same compound, the response in assay [10] was 9.39% (inactive); in [12], -1.49% (inactive). In addition, the binding (% of control) in [13] was 99.2% (inactive). In addition, the efflux inhibition (fraction of control) in assay [14] was 0.01 (inactive). For the same compound, the differentiation response in assay [16] was 2.46% (inactive).

As to `CCOc1ccc2ccccc2c1CNc1nnnn1C`, the percent of DMSO control GFP in assay [1] is 102% (inactive). Moreover, the GFP response vs DMSO was 103% (inactive) in assay [2] and 94% (inactive) in [4]. For the same compound, in [3], the percent response of DMSO control is 107% (inactive). Also, the GFP response, % of DMSO in assay [5] is 96.2% (inactive). This compound yielded a double positive events in assay [6] of 65.8%. Moreover, the vesicle binding response in assay [6] was 1400% (inactive). Further, the inhibition was 18.2% (inactive) in assay [7], -1.6% (inactive) in [11] and 8% (inactive) in assay [15]. Further, in assay [8], the superoxide response (% of plate) is 91% (inactive). Moreover, the aptamer binding inhibition in [9] is 3% (inactive). Moreover, the response in [10] was -8.39% (inactive); in assay [12] it was 1.46% (inactive). Further, the binding (% of control) in assay [13] was 98.4% (inactive). In addition, the efflux inhibition (fraction of control) in [14] was 0.05 (inactive). In addition, in assay [16], the differentiation response is 13.9% (inactive).

`CC(C)OC(=O)c1ccc(NC(=O)c2cncc(Br)c2)cc1`: the percent of DMSO control GFP in assay [1] is 103% (inactive). The figures for the GFP response vs DMSO in [2] and in assay [4] were 104% (inactive) and 103% (inactive), respectively. Besides, in [3], the percent response of DMSO control is 98.6% (inactive). The GFP response, % of DMSO in assay [5] is 88.5% (inactive). The compound also registered a double positive events in [6] of 56.1%. Further, in assay [6], the vesicle binding response is 143% (inactive). Also, the inhibition in assay [7] was 16.3% (inactive); in assay [11], -2.11% (inactive); in assay [15] it was -3% (inactive). Further, in assay [8], the superoxide response (% of plate) was 114% (inactive). Further, the aptamer binding inhibition in assay [9] was -1% (inactive). Also, the response is 0.79% (inactive) in [10] and 4.94% (inactive) in [12]. The binding (% of control) in assay [13] is 99% (inactive). In [14], the efflux inhibition (fraction of control) is 0.04 (inactive). The differentiation response in assay [16] is -7.5% (inactive).

Consider `CN(C)CCOCCOc1ccc(Cl)cc1Br`, for which, in assay [1], the percent of DMSO control GFP is 93.7% (inactive). Further, the GFP response vs DMSO in [2] was 119% (inactive); in [4], 77% (inactive). Moreover, in assay [3], the percent response of DMSO control is 101% (inactive). In addition, the GFP response, % of DMSO in assay [5] was 90.3% (inactive). Further, the double positive events in assay [6] is 47.1%. In assay [6], the vesicle binding response was 160% (inactive). In addition, the results for the inhibition in [7], in [11] and in assay [15] were -2.27% (inactive), -6.43% (inactive) and 4% (inactive), respectively. Moreover, the superoxide response (% of plate) in assay [8] is 97.8% (inactive). The aptamer binding inhibition in assay [9] was -6% (inactive). For the same compound, the response in assay [10] is -10% (inactive); in [12], 1.08% (inactive). Also, the binding (% of control) in assay [13] was 105% (inactive). The efflux inhibition (fraction of control) in assay [14] is 0.09 (inactive). Also, the differentiation response in assay [16] is 13.1% (inactive).

With `C#CCOc1ccc2c(C)cc(=O)oc2c1`, the percent of DMSO control GFP in assay [1] was 105% (inactive). The GFP response vs DMSO was 93% (inactive) in [2] and 77.6% (inactive) in assay [4]. In addition, in [3], the percent response of DMSO control is 107% (inactive). For the same compound, in assay [5], the GFP response, % of DMSO was 98.9% (inactive). In assay [6], this compound showed a double positive events of 60.4%. Moreover, in [6], the vesicle binding response was 603% (inactive). In addition, the inhibition was 3.7% (inactive) in assay [7], -7.76% (inactive) in assay [11] and 0% (inactive) in assay [15]. For the same compound, the superoxide response (% of plate) in [8] is 98% (inactive). Besides, the aptamer binding inhibition in [9] is 4% (inactive). Besides, the figures for the response in assay [10] and in assay [12] were -1.57% (inactive) and -0.49% (inactive), respectively. In addition, the binding (% of control) in [13] was 99.7% (inactive). Also, in assay [14], the efflux inhibition (fraction of control) is 0.36 (inactive). Besides, in assay [16], the differentiation response is 16.9% (inactive).

For `CCOCCn1c(C(C)O)nc2ccccc21` (centres undefined), in [1], the percent of DMSO control GFP is 105% (inactive). Moreover, the GFP response vs DMSO is 96.2% (inactive) in [2] and 98% (inactive) in assay [4]. The percent response of DMSO control in assay [3] is 111% (inactive). Further, in [5], the GFP response, % of DMSO is 104% (inactive). The double positive events in assay [6] came to 62.6%. Besides, in assay [6], the vesicle binding response is 278% (inactive). Also, the inhibition in assay [7] is 20.3% (inactive); in assay [11] it was -8.14% (inactive); in assay [15] it was -3% (inactive). The superoxide response (% of plate) in [8] was 89.7% (inactive). Moreover, the aptamer binding inhibition in assay [9] was 1% (inactive). The results for the response in assay [10] and in [12] were -7.33% (inactive) and 4.51% (inactive), respectively. In addition, the binding (% of control) in [13] was 95.3% (inactive). In assay [14], the efflux inhibition (fraction of control) was 0.02 (inactive). Besides, the differentiation response in [16] is 7.09% (inactive).

Consider `CSc1ccc(/C=N/N2CCN(Cc3ccc(C)cc3C)CC2)cc1`, for which, in assay [1], the percent of DMSO control GFP was 100% (inactive). In addition, the values for the GFP response vs DMSO in [2] and in [4] were 99.7% (inactive) and 97% (inactive), respectively. Moreover, in [3], the percent response of DMSO control is 110% (inactive). In addition, the GFP response, % of DMSO in assay [5] was 96.3% (inactive). This compound registered a double positive events in assay [6] of 61.9%. In addition, the vesicle binding response in [6] is 118% (inactive). Moreover, the values for the inhibition in assay [7], in assay [11] and in assay [15] were -5.11% (inactive), 7.81% (inactive) and 25% (inactive), respectively. Besides, in assay [8], the superoxide response (% of plate) is 97.2% (inactive). Also, the aptamer binding inhibition in assay [9] was -2% (inactive). Also, the response is 6.9% (inactive) in assay [10] and 4.06% (inactive) in assay [12]. Also, the binding (% of control) in assay [13] is 103% (inactive). The efflux inhibition (fraction of control) in assay [14] was 0.22 (inactive). The differentiation response in assay [16] was 11.5% (inactive).
